Experimental data as given in PubChem BioAssay AID1846 (The Scripps Research Institute Molecular Screening Center, 2009).
“And” between values parts separate entries of the source, which are not always exact repeats. Equal values may be shown once. Hit rate of the full screen: of about 2,300 compounds, about 1,500 (65%) were called active. Rule as the data show it: active = inhibition above about 18%; inactive = the rest. The set was probably picked from earlier hits. Only a sample is shown. A structure can be active in one record and inactive in another.

The compounds below were run against Heat shock protein HSP 90-alpha (Homo sapiens) (UniProt P07900) (assay: inhibitors of HSP90 chaperone activity – cell lysate, luminescence, confirmation (AID 1846;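 also: 0% = vehicle wells and 100% = reference inhibitor wells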)). Details: rabbit reticulocyte lysate, luciferase refolding luminescence, 3 h; at 5.9 µM; stronger effect = higher value.

inhibition, active:
COc1cc(SC)ccc1C(=O)Nc1nc(C)cs1 94%
Cc1ccc2nc(-c3ccc(Br)cc3)cn2c1 82%
COc1ccc(C(=O)Nc2ccccc2C(=O)N/N=C/c2ccc(O)c(OC)c2)cc1 98.7%
O=C(Nc1cccnc1)c1noc2c1CCCCC2 48%
O=C(Nc1ccccc1C(=O)O)c1ccc(N2C(=O)C3CC=CCC3C2=O)cc1 (stereo not given) 25.4%
COc1ccc(-n2nnnc2-c2nc3ccccc3s2)cc1 51.8%
Clc1ccc2nc(CSc3ccccc3)cn2c1 57%
O=C(OC1CCOC1=O)c1ccc(-c2nc3ccccc3s2)s1 (stereo not given) 60.6%
O=C(Cc1ccccc1)N1CCN(S(=O)(=O)c2ccc([N+](=O)[O-])cc2)CC1 53.5%
O=C(Nc1ccccc1)c1ccc2c(c1)OCCCO2 49.6%
COc1ccc(C(=O)Nc2ccccc2C(=O)N/N=C/c2ccccc2OC)cc1 74.7%
COc1ccc(C(=O)/C=C/Nc2ccccn2)cc1 96.8%
Clc1ccc(-c2cc(-c3ccccn3)on2)c(Cl)c1 84.9%
Cc1ccsc1C(=O)OCC(=O)c1cc(C)n(CC2CCCO2)c1C (stereo not given) 89.3%
Cc1nc(NC(=O)c2cccc(Cl)c2)sc1-c1csc(Nc2cccc(Cl)c2)n1 23.7%
COC(=O)c1sc(NC(=O)c2ccc(OC)cc2OC)nc1C 67.3%
COc1ccc(/C=C/c2noc(-c3ccccc3OC(C)=O)n2)cc1 45.2%
CN(CCO)c1ccc(/C=N/Nc2nncc3ccccc23)cc1 91.8%
Cc1csc(SCC(=O)Nc2sccc2C#N)n1 42.4%
C=CCN1CCN(C(=O)CCCc2ccccc2)CC1 52.5%
COc1ccc(/C=N/Nc2ccccc2C(=O)O)cc1 29.5%
CCOc1ccc(OCc2cccc(C(=O)N(CC)CC)c2)cc1 39.7%
CCc1ccc2oc(-c3ccc(N)cc3)nc2c1 53.6%
CCOc1ccc(OCc2ccc(C(=O)N(C)c3ccccc3)o2)cc1 28.8%
c1c2c(cc3sc(N4CCCCC4)nc13)OCCO2 81.9%
Cc1nc2ccc(C(=O)O)cc2[nH]1 46.4%
CCOc1ccc(-c2nnc(-c3ccco3)o2)cc1 60.3%
O=C(CSC(=S)N1CCOCC1)c1ccccc1 57.6%
O=C(CN1C(=O)c2ccccc2S1(=O)=O)N1CCc2ccccc21 46.1%
c1ccc(-c2noc(-c3cccs3)n2)nc1 43.7%
CCOC(=O)C1=C(c2ccc(OC)cc2)C(=O)c2ccccc2C1=O 95.3%
COc1cccc2c(C)c(C(=O)O)[nH]c12 56.9%
Cc1nc2cc(NC(=O)Nc3cccc(F)c3)ccc2n1C 40.5%
O=C(Nc1ccc2c(c1)OCCO2)C1CCCN(c2ncccn2)C1 (stereo not given) 34.1%
COc1ccc(-c2cn3ccc(C)cc3n2)cc1 83.5%
CCCOc1ccc(C(=O)NCCc2ccccc2)cc1 49.2%
CN(c1ccc2nc3ccccc3c(=O)n2n1)C1CCCCC1 90.9%
Cc1ccc(-c2cn3cc(C)ccc3n2)cc1 90.3%
Cn1c(-c2ccco2)nc2cc3ccccc3cc21 58.9%
Cc1cccc(C(=O)OC(C)CN2CCN(C)CC2)c1 (stereo not given) 19.1%
COc1ccc(CNC(=O)/C(C#N)=C/c2cccc(OC)c2OC)cc1 18.9%
Cc1ccc(C(=O)CSc2ccccc2C(=O)O)cc1 42.3%
O=C(Nc1nc2ccccc2s1)c1ccc2c(c1)OCO2 57.7%
Cc1ccc(C(=O)O/N=C(\N)c2ccccn2)cc1Cl 29.5%
Cc1cccc(NC(=O)/C=C/c2ccc3c(c2)OCO3)n1 40.6%
COc1ccc(-c2nc(-c3ccccc3)no2)c(OC)c1 84.8%
CN(C)c1ccc(-n2cccc2/C=N/n2cnnc2)cc1 45.9%
COc1ccc(Nc2ncnc3ccc(Br)cc23)c(OC)c1 54.7%
Clc1cccc(N=C2NN=C(c3ccc4c(c3)OCCO4)CS2)c1 41.5%
O=c1oc(/C=C/c2ccccc2)nc2ccccc12 33%
CC(C)Nc1ccc(-n2nc3ccccc3[n+]2[O-])cc1 51.6%
CCS(=O)(=O)c1cc([N+](=O)[O-])c(Sc2ccccc2N)s1 56%
COc1cccc(/C=C/c2ccc3ccccc3n2)c1OC(C)=O 72.3%
Cc1cc(C(=O)COC(=O)C2CC2)c(C)n1-c1ccc(F)cc1 87.3%
Cc1cnc(NC(=O)c2ccccn2)s1 39.7%
CCOc1ccc(N/C=C/C(=O)c2ccccc2)cc1 75.5%
O=[N+]([O-])/C=C/c1ccc2c(ccn2Cc2ccccc2)c1 68.7%
CCCCCc1ccc(-c2ccc(C(=O)O)cc2)nc1 72.4%
CCOc1ccc(C2NC(=S)NC3=C2CCc2ccccc23)cc1 (stereo not given) 28.4%
CC(C)c1nc2ccc(C(=O)O)cc2[nH]1 55.6%

inhibition, 3.57% (inactive) and 48.8% (active):
O=C(Cn1c[n+](CC(=O)c2ccc([N+](=O)[O-])cc2)cn1)c1ccc([N+](=O)[O-])cc1

inhibition, inactive:
Cc1nnc(SCC(=O)N2c3ccccc3C(C)(c3ccc(Cl)cc3)CC2(C)C)s1 (stereo not given) 8.97%
CCCCOCCCNC(=O)c1ccccc1OCC -3.83%
Cc1nn(CC(=O)Nc2ccc(F)cc2)c(=O)c2ccccc12 -9.73%
CC(C)(C)OC(=O)c1c(N)n(CCCN2CCCC2=O)c2nc3ccccc3nc12 -5.73%
COC(=O)c1sc(NC(=O)c2csc3c2CCCC3)nc1C 12.5%
CCN(CC)CCn1c(N)c(S(=O)(=O)c2ccccc2)c2nc3ccccc3nc21 -3.4%
CCc1ccc(Nc2ncc3c(n2)CC(c2ccco2)CC3=O)cc1 (stereo not given) -4.8%
COc1cc(C(=O)NN(CCC#N)C2=NS(=O)(=O)c3ccccc32)cc(OC)c1OC -4.73%
CCN(CCCNC(=O)c1ccc2c(c1)NC(=O)CN2C)c1cccc(C)c1 14.4%
Cc1cccc(CCNC(=O)Cn2ncc3c([nH]c4ccc(C)cc43)c2=O)c1 5.53%
c1ccc(-c2ccc3c(c2)NC(C2Nc4cc(-c5ccccc5)ccc4O2)O3)cc1 (stereo not given) 8.8%
CC(OC(=O)c1ccc2noc(-c3ccccc3)c2c1)C(N)=O (stereo not given) 2.1%
CCOC(=O)N1CCN(Cc2nc3c(c(=O)n(C)c(=O)n3C)n2Cc2ccccc2)CC1 -3.3%
Cc1ccc(Nc2nc(-c3ccc(O)cc3O)cs2)nc1 0.63%
COc1cc(CNC2CCCCC2)c(Br)cc1OC1CCCC1 5.53%
COCc1cc(=O)[nH]c2cc(NC(=O)C(F)(F)F)c(C)cc12 -8.2%
Oc1c(C=Nc2cccc3nsnc23)ccc2ccccc12 6.47%
CC(C)CNC(=O)CC(NCC(C)C)C(=O)O (stereo not given) -4%
COc1ccc(Cl)cc1NC(=O)Cn1nc(-c2ccc(C)cc2)n(C)c1=S -3.4%
C/C(=N\NC(=S)NC1CCCCC1)c1ccc(C)o1 3.2%
COC(=O)C1[C@H]2SC(C)(C)C(C(=O)OC)N2C(=O)N1Cc1nc2ccccc2s1 (stereo not given in full) -5.33%
Cc1sc2nc(CSCC(=O)Nc3c(Cl)cccc3Cl)[nH]c(=O)c2c1C -4.2%
Nc1ccc(-c2nnc(-c3ccccc3)o2)cc1 4.47%
Cc1ccc2nc(/C(C#N)=C\c3ccc(OC(=O)c4cccs4)cc3)[nH]c2c1 -11%
Cc1ccc(-n2c(SCC(=O)Nc3ncc(Cl)cc3Cl)nc3ccccc32)cc1 14%
CCOC(=O)CNC(=O)c1nn(-c2cccc(OC)c2)c(=O)c2ccccc12 -0.53%
CCCS(=O)(=O)N1CCCC(C(=O)NCCN2CCCCC2C)C1 (stereo not given) 1.9%
N#C/C=C\Oc1ccc(Cl)cc1N -1.37%
O=C(O)c1ccc(N=NN2CCOCC2)cc1 -8.5%
Cc1ccc(Nc2nc(-c3sc(NC(=O)c4ccccc4)nc3C)cs2)cc1 15.7%
CCCCC(=O)Nc1nc(C)c(-c2csc(Nc3ccc(Cl)cc3)n2)s1 7.3%
O=C1CCC([N+](=O)[O-])C(c2ccccc2Br)N1 (stereo not given) -5.63%
CCOc1c(Br)cc(/C=C2\C(=O)N(CCC#N)N=C2C)cc1OC -11.9%
CSCCC(C(=O)NC1=NCCS1)N1C(=O)c2ccccc2C1=O (stereo not given) -7.1%
COc1cc(NS(=O)(=O)c2ccc3ccccc3c2)c2ncccc2c1 10.9%
CCOC(=O)c1nc(C)n(-c2ccc(Cl)cc2Cl)n1 0.2%
CCCCNC(=O)Nc1c(C)cc(SC#N)cc1C 4.17%
Cc1ccc(C(=O)COC(=O)c2cccc(N3C(=O)c4c(C)nc5ccccc5c4C3=O)c2)cc1C 4.83%
CCc1nc(SCC(=O)Nc2ccccc2OC)n[nH]1 1.4%
